The source made the active and inactive calls. Calls come from the whole dose curve; as a rule, active = well fitted activation curve with a large enough effect; inconclusive = small, poorly fitted or top-dose-only effect; inactive = flat fitted curve, though single readings scatter.
Assay: Cellular Toxicity (caspase-3) HepG2 (AID 654);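 note: cells exposed to compound for 16 hours before reading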
Settings: HepG2 caspase-3 activation, luminescence, 0% = DMSO only, 100% = tamoxifen; series mostly up to 92.2 µM
Description: NIH Chemical Genomics Center [NCGC]
NIH Molecular Libraries Screening Centers Network [MLSCN]
National Institutes of Environmental Health Sciences [NIEHS]
National Toxicology Program [NTP]
We have developed a 1536-well cell-based assay for quantitative high throughput screening (qHTS) against a number of cell lines to determine in vitro caspase 3/7 of small molecules. This particular assay uses the HepG2 cell line which is derived from human hepatocellular carcinoma.
NCGC Assay Protocol Summary:
The Caspase-Glo 3/7 assay (Promega) is a homogeneous method to measure caspase-3 and caspase-7 activities in cultured cells. The quantitation of caspase 3/7 activity is based on the cleavage of a peptide-aminoluciferin substrate. After caspase cleaves the substrate the free aminoluciferin is liberated and serves as the substrate of luciferase, which generates the light. The luminescent signal is proportional to amount of caspase 3/7 activity present.
Using the Caspase-Glo 3/7 assay, the amount of caspase 3/7 activity was measured in the HepG2 cell line with complete culture medium following compound treatment for 16 hours. The assay was performed in opaque white 1536-well plates. In the screen, tamoxifen and doxorubicin were used as positive controls. Library compounds were measured for their ability to cause the activation of caspase 3/7 in the cell line, as reflected by an increase in luminescence signal, in a concentration-dependent manner. Data were normalized to the controls for basal activity (DMSO only) and 100% stimulation (100 uM tamoxifen). AC50 values were determined from concentration-response data modeled with the standard Hill equation.
qHTS protocol for caspase 3/7 assay in HepG2 cells
[Step] [Parameter] [Value] [Description]
1. Reagent; 5 uL; 1500 HepG2 cells/well
2. Time; 5 hr; 37 °C incubation
4. Controls; 23 nL; Tamoxifen 0.23 uM to 100 uM & Doxorubicin 7.0 pM to 100 uM
5. Time; 16 hr; 37 °C incubation
6. Reagent; 5 uL; Caspase-Glo 3/7 reagent
7. Time; 20 min; Room Temperature
8. Detection; Luminescence; Viewlux plate reader
Keywords: caspase 3/7, apoptosis, HepG2 cell line, luminescence, NTPHTS, NTPHTS_NCGC, NIEHS, EPA, DSSTox, MLSMR, MLSCN, NIH Roadmap, qHTS, NCGC

SMILES | outcome
O=[N+]([O-])c1ccc2c3c(cccc13)CC2 | inactive
[O-][Cl+2]([O-])O | inactive
O=[N+]([O-])c1cccc(O)c1 | inactive
Cc1ccc2c(C)cccc2c1 | inactive
CCCBr | inactive
BrCC(Br)C1CCC(Br)C(Br)C1 (stereo not given) | inactive
c1ccc2c(c1)CCNC2 | inactive
ClC=CCl | inactive
CN(C)c1ccc(N(C)C)cc1 | inactive
C=CC(=O)OCCN(C)C | inactive
Nc1ccc(Cc2ccc(N)c(Cl)c2)cc1Cl | inactive
ClCCBr | inactive
Nn1cnnc1 | inactive
COC(=O)Nc1cccc(OC(=O)Nc2cccc(C)c2)c1 | inactive
CCCCCc1cc(O)cc(O)c1 | inactive
CCSC(=O)N1CCCCCC1 | inactive
Cc1ccc(N)c(C)c1 | inactive
OCC(Cl)CCl (stereo not given) | inactive
CNC(=O)O/N=C/C(C)(C)S(C)=O (stereo not given) | inactive
CC(C)C#N | inactive

SMILES | outcome
Nc1ccc(-c2ccccc2)cc1 | inactive
CCOC(=O)CBr | inactive
CC(C)CON=O | inactive
Oc1cccc(Cl)c1Cl | inactive
C=CC=O | inactive
OCCCCO | inactive
C=CCc1cc(OC)c2c(c1)OCO2 | inactive
Cc1ccc(N)cc1Cl | inactive
Oc1cc(Cl)c(Cl)c(Cl)c1 | inactive
O=S(=O)(O)F | inactive
Cc1ccccc1[N+](=O)[O-] | inactive
Nc1cccc2ccccc12 | inactive
C=CC#N | inactive
CC(C#N)CCC#N (stereo not given) | inactive
Cc1cccc(C)c1N | inactive
CCCCCCCCCCCOC(=O)c1ccccc1C(=O)OCCCCCCCCCCC | inactive
CN(C)N=O | inactive
Clc1cccc(Cl)c1 | inactive
Nc1ccc2ccccc2c1 | inactive
Nc1ccc(-c2ccc(N)c(Cl)c2)cc1Cl | inactive
